# Compound activity as filed in PubChem.
# Peg3 prom inh: Peg3 promoter-driven luciferase inhibitors, primary screen, cell-based, HeLa, luciferase luminescence; HeLa PEG-Prom luciferase reporter, overnight; inhibition, % at 20 µM; 360,000 tested, 1.7% active;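 active = inhibition of at least 50% at 20 µM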
# KKLEB tox: cytotoxicity in KKLEB CF airway cells, primary screen, cytotoxicity control for CF NF-kB inhibitor project, cell-based, uHTS, fluorescence assay plates; KKLEB CF airway cells viability, ATPlite luminescence, overnight; active compounds read low; cells stimulated with P. aeruginosa culture filtrate; 360,000 tested, 0.36% active; activity change (cytotoxicity), % at 5 µM;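 active = corrected activity change at or below -50% at 5 µM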
# TWEAK-Fn14 inh: inhibitors of TWEAK-Fn14 signaling, primary screen, luciferase reporter cells, uHTS; 360,000 tested, 2% active; TWEAK-stimulated Fn14 reporter cells, luciferase luminescence, 8 h; inhibition, % at 10 µM; in the data active = inhibition above about 50%
# CF NFkB block: inhibitors of PAF-induced NF-kB signaling, primary screen, cell-based, GFP fluorescence, uHTS; KKLEB NF-kB-GFP reporter, GFP fluorescence overnight; 360,000 tested, 0.86% active; inhibition, % at 5 µM;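 active = at least 50% inhibition at 5 µM, scaled per plate between neutral and stimulator controls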;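 note: PAF is a Pseudomonas aeruginosa culture filtrate used as stimulus; plate controls were PAF-stimulated DMSO wells for no effect and unstimulated DMSO wells for full effect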
# TROY signal inh: inhibitors of TROY-driven NF-kB signaling, primary screen, Q293 LMP1-TROYcd cells, NF-kB luciferase, uHTS; Q293 LMP1-TROYcd NF-kB luciferase reporter, 4 h; inhibition, % at 10 µM; 360,000 tested, 0.98% active; AID 1347056, 2019;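 active = compounds whose plate-normalised and pattern-corrected inhibition of the luciferase reporter signal at the single screening dose is 50% or more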
# HIF-2a inh: HIF-2a reporter inhibitors, primary screen, luminescence, 786-0 RCC cells; inhibition, % at 18.8 µM; AID 624352, 2012; 360,000 tested, 0.72% active; 786-0 RCC cells HIF-2a reporter, luciferase luminescence, overnight;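 active = inhibition of the luminescence signal of 40% or more relative to plate controls, in a single-dose primary screen at 18.75 µM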
# Starred values were filed as active, the others as inactive; nt = no result shown; ! = not confirmed by another sample. This is a sample that favours compounds with a hit; in the whole collection about 3.9% have one here.
SMILES,Peg3 prom inh,KKLEB tox,TWEAK-Fn14 inh,CF NFkB block,TROY signal inh,HIF-2a inh
Cc1ccc(NC(=O)Cn2nc(C(=O)O)c3ccccc3c2=O)cc1S(=O)(=O)N1CCCCCC1,-2,7,16,0,42,11
CC(C)(C)c1ccc(C(=O)NCCOc2ccccc2)cc1,-35,-1,89*,7,79*,6
Cc1cc(N2CCN(C)CC2)nc2ccc(NC(=O)CCC(=O)N3CCN(c4ccc([N+](=O)[O-])cc4)CC3)cc12,1,-13,-7,-11,-1,10
CN(C)C=Nc1c(Br)cc(Br)c2nonc12,-16,-2,-2,-44,-3,-19
Cc1cc(Cl)c2ccc3ccccc3c2n1,-15,4,-3,2,-16,13
COc1ccc(C/C(N)=N/OC(=O)c2ccc(Cl)cc2)cc1,3,9,-10,-14,-65,-2
COc1cccc(-n2nnnc2S(C)(=O)=O)c1,103*,-32,16,94*,29,87*
CCNC(=O)CC1C(=O)N(C)C(=S)N1NC(=O)c1ccc(Cl)cc1 (centres undefined),3,-4,24,4,18,9
CCOc1cc(C(=O)Nc2cccnc2)cc(OCC)c1OCC,19,8,21,23,52*,19
N/C(=N\S(=O)(=O)c1cc(C(F)(F)F)cc(C(F)(F)F)c1)c1ccc(Cl)cc1,33,-7,17,8,60*,13
COc1cc(/C=C/C(=O)OCC(=O)N2c3ccccc3NC(=O)C2(C)C)cc(OC)c1OC,65*,-19,40,15,28,-13
CC(C)CN(C(=O)CN1CCN(c2ccc(O)cc2)CC1)c1c(N)n(CC(C)C)c(=O)[nH]c1=O,-6,4,-10,-6,-39,4
CCN1CCN(Cc2ccc(NC(=O)Nc3ccc(OC)cc3)cc2)CC1,-173,-6,-16,10,-29,-147
CC(=O)c1cccc(NC(=O)COC(=O)Cn2cnc3ccccc32)c1,-4,-86*,8,19,-7,11
Cc1cc(C)nc(SCC(=O)Nc2ccc(S(=O)(=O)Nc3cc(C)on3)cc2)n1,16,3,2,-15,5,5
COc1ccc(CNC(=O)c2c(C)oc3c2C(=O)c2ccccc2C3=O)cc1,102*,-82*,99*,90*,56*,73*
O=C(Nc1ccccc1)C1=C[C@@H](C2CCCCC2)C[C@@H](OCCCCO)O1,-90,-2,62*,20,67*,-106
C[C@H]1COC(=O)[C@H](Cc2ccc(F)cc2)CC/C=C/C[C@@H](CC(=O)N[C@@H](CO)Cc2ccccc2)C(=O)N1,16,-2,-3,-10,6,12
Cc1ccc(CCNC(=O)C2CCN(S(=O)(=O)c3ccc4c(c3)NC(=O)CO4)CC2)cc1,-7,9,-9,-4,-2,2
CCCN1CCN(C(=O)C2CCN(c3ncnc4c3nc3n4CCCCC3)CC2)CC1,-2,-10,-1,-3,7,13
CCNC(=O)C1(C)CCCN(C(=O)c2cc(-c3cccs3)oc2C)C1 (centres undefined),1,-11,44,24,5,-8
COC(=O)c1cc(C(=O)c2cc(Cl)ccc2O)coc1=N,19,-5,70*,-12,4,24
CCNC(=S)Nc1ccc2cn[nH]c2c1,14,-1,5,-2,15,5
Cc1nn(-c2ccccc2)c(C)c1NC(=O)COc1ccc(C#N)cc1,24,10,24,-11,-19,13
COc1ccc2cc(C(=O)NCc3ccccc3)c(=Nc3ccc(C(=O)O)cc3)oc2c1,-36,7,59*,-57,-46,7
SMILES,Peg3 prom inh,KKLEB tox,TWEAK-Fn14 inh,CF NFkB block,TROY signal inh,HIF-2a inh
COc1ccccc1NC(=O)c1ccccc1NS(=O)(=O)c1cccs1,9,-6,6,7,18,9
Cc1ccc(C(=O)Nc2ccc(N3CCOCC3)cc2)cc1S(=O)(=O)N1CCCCC1,-16,10,-12,-5,-10,-33
N/C(=N\OC(=O)c1ccc(Cl)cc1)c1ccn[nH]1,-215,-14,51*,-3,39,-46
Fc1ccccc1COc1ccc(Br)cc1CNCc1ccncc1,56*,10,48,8,47,28
Cc1ccc(C(=O)N/C(=C\c2ccccc2)C(=O)NCC2CCCO2)cc1 (centres undefined),4,-13,13,9,1,1
COc1ccc(CC(N)c2csc(NC(=O)CCc3ccccc3)n2)cc1 (centres undefined),33,-7,7,-4,27,-12
CCCCCCCCCCCCCCCC[n+]1ccccc1,97*,-50*!,77*!,62*,52*!,93*
CCC(C)NC(=O)c1ccc(CSCc2ccccc2Cl)o1 (centres undefined),-22,10,-2,-14,-23,-54
O=C(NOCc1ccccc1)c1ccc(Cl)cc1,-60,-21,66*,-3,30,-16
CCOC(=O)OCC(=O)C1(O)CCC2C3CCC4=CC(=O)CCC4(C)C3C(O)CC21C (centres undefined),-10,23,5,68*,5,18
CCOC(=O)C(Cc1ccc(NC(=O)/C(=C/c2ccc(OC(C)=O)cc2)NC(C)=O)cc1)N1C(=O)c2ccccc2C1=O (centres undefined),-10,-1,13,3,8,10
C=CC[n+]1c(-c2ccc(Cl)cc2Cl)csc1Nc1ccc(NC(C)=O)cc1,40,9,34,-9,35,95*
COc1ccc(CCNC(=O)/C(C#N)=C/c2ccc(OCC(=O)NCC3CCCO3)cc2)cc1OC (centres undefined),8,4,20,10,17,13
Cc1cc(-c2csc(Nc3ccccn3)n2)ccc1F,-341,-9,51*,-3,-10,-248
O=C(/C=C/c1ccc(Br)cc1)c1ccc(NC(=O)c2ccco2)cc1,-37,6,8,-8,-38,-51
Nc1nc(Cl)cc(N2CCC(c3cc(-c4ccc(Cl)cc4)n[nH]3)CC2)n1,22,5,94*,-7,40,12
COc1ccc(/C=C/C(=O)OCc2csc(-c3ccccc3)n2)cc1OC,-5,-1,-6,4,-6,-46
COc1ccc(/C=N/Nc2cc(C)nc3ccccc23)cc1,103*,0,-26,-100,-4,-22
O=[N+]([O-])c1ccc(/C=N/N=C/c2ccc([N+](=O)[O-])o2)o1,105*,-47,84*,83*,-61,23
